From PubChem BioAssay (NCI)
About 83,000 compounds went through this panel and 20% of them were active in at least one assay; those are over-represented in the sample as a whole.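 Plates (96-well) were seeded with cells, treated with compound at one concentration, and incubated for 48 hours before percent growth was determined.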 A number with no mark means an inactive call. Active and inactive are the calls of the source. Rule for the calls: active = growth percent below 10; inactive = the rest.

These compounds were tested on 786-0 renal (assay: NCI-60 one-dose screen, 48 h (100 = growth as untreated, 0 = no growth, -100 = all killed)). Settings: 10 µM.

| Compound | growth |
| --- | --- |
| COc1ccc(/C=C/C(=O)c2ccc(NC(=O)CN3C(=O)NC(C)(c4ccccc4)C3=O)cc2)cc1 (stereo not drawn) | 81.2% |
| Cc1ccc(C(C)C)cc1NC(=O)c1ccccc1O | 58.8% |
| CC1(c2ccccc2)NC(=O)N(CC(=O)Nc2ccc(C(=O)/C=C/c3ccc(Br)cc3)cc2)C1=O (stereo not drawn) | 12.8% |
| C=C[C@@]12CN3CC[C@]1(O)[C@@](C(=O)OC)(CO2)c1[nH]c2ccccc2c1C3 | 84% |
| COc1ccc(/C=C/C(=O)c2ccc(S(=O)(=O)NCCNc3nc(Nc4ccc(F)cc4)nc(N(C)C)n3)cc2)cc1 | 13.5% |
| O=c1oc2ccccc2cc1-c1csc(N=Nc2c(O)[nH]c3ccc(Br)cc23)n1 | 12.5% |
| O=C(CSc1nnc(-c2c[nH]c3ccccc23)n1-c1ccccc1)Nc1ccc(C(=O)/C=C/c2ccccc2Cl)cc1 | 103% |
| O=C(NO)c1ccc(-c2nc3ccc4[nH]ncc4c3c3c2CCCC3)cc1 | -8.73% (active) |
| CS(=O)(=O)Nc1ccc(-c2ccc3c(c2)ncn3-c2ccc(NC(=O)Nc3ccc(Br)cc3)cc2)cc1 | -13.6% (active) |
| O=C(CS(=O)(=O)c1oc(-c2ccc(Cl)cc2)nc1S(=O)(=O)c1ccc(Cl)cc1)N1CCOCC1 | 40.3% |
| COc1cc(-c2nc3cc(Cl)c(Cl)cc3[nH]2)ccc1OCc1nnc(-c2ccc(Br)cc2)o1 | -31% (active) |
| COc1cccc(C(N)=Nc2ccc(OCCCCCCn3cncn3)cc2)c1 | 40.9% |
| COc1cc2c3c(n(CCCn4ccnc4)c(=O)c2cc1OC)-c1nc2c(cc1C3=O)OCO2 | 12.1% |
| Cc1ccc(/C=C/C(=O)c2ccc(NC(=O)CSc3nnc(-c4c[nH]c5ccccc45)n3-c3ccccc3)cc2)cc1 | 109% |
| O=C(CSc1nnc(-c2ccc3nc(-c4ccccc4)[nH]c3c2)o1)Nc1ccc(Br)cc1 | 66.7% |
| O=C(CNc1nc(-c2ccccc2)cs1)Nc1ccccc1 | -25.5% (active) |
| O=C(/C=C/Nc1ccc(F)cc1F)c1ccc2c(c1)Nc1ccccc1S2 | 88.1% |
| COc1cc(Cn2c(C(F)(F)F)cc3c(Cl)ncnc32)ccn1 | 93.3% |
| COc1ccc(-c2cc(C(=O)N=Nc3c(O)[nH]c4ccc(F)cc34)c3ccccc3n2)cc1 | 63.5% |

| Compound | growth |
| --- | --- |
| O=C(Nc1ccccc1)Nc1nc2ccccc2s1 | 102% |
| O=C(CSc1nnc(-c2ccc3nc(-c4ccccc4)[nH]c3c2)o1)Nc1ccc(Cl)cc1 | 16.9% |
| CCOc1ccc(Nc2nc3ccccc3nc2Nc2ccc(OCC)cc2)cc1 | 32.1% |
| CNC(=O)c1cc(-c2ccc(NC(=O)Nc3ccc(C)cc3)cc2)nc2cccnc12 | 104% |
| NC(=Nc1ccc(OCCCCCCCCn2ccnn2)cc1)c1ccccc1 | 45.7% |
| Cc1ccc(C(=O)Nc2ccc(-n3c(C)nc4c(cnn4-c4ccccc4)c3=O)cc2)cc1 | 86.1% |
| COc1ccc(-c2cc(-c3cc(C(=O)c4ccccc4)n4ccc(C)cc34)nc(N)c2C#N)cc1 | 13.5% |
| C[C@H]1[C@H](C)CC[C@]2(COC(=O)CCC(=O)NCC#CCN3CCNCC3)CC[C@]3(C)C(=CC[C@@H]4[C@@]5(C)CCCNC(C)(C)[C@@H]5CC[C@]43C)[C@H]12 | 55.1% |
| O=c1[nH]c2ccc(Cl)cc2cc1CSc1ccc(Nc2nccc(-c3ccc(Cl)cc3)n2)cc1 | 75.2% |
| COc1ccc(-c2cc(C(=O)N=Nc3c(O)[nH]c4ccccc34)c3ccccc3n2)cc1 | -40.9% (active) |
| COc1ccc(-c2nc(S(=O)(=O)c3ccc(C)cc3)c(S(=O)(=O)CC(=O)N(C)Cc3ccccc3)o2)cc1 | 22.2% |
| COc1ccc(C(C)=C(c2ccc(OCCCN(C)C)cc2)c2ccc(OCCCN(C)C)cc2)cc1 | -82.6% (active) |
| COc1cc2c3c(n(CCCNCCO)c(=O)c2cc1OC)-c1nc2c(cc1C3=O)OCO2 | -25.9% (active) |
| c1ccc(C(=C(c2ccc(OCCN3CCCCC3)cc2)c2ccc(OCCN3CCCCC3)cc2)C2CCCC2)cc1 | -33.3% (active) |
| O=C(CSc1nnc(-c2c[nH]c3ccccc23)n1-c1ccccc1)Nc1ccc(C(=O)/C=C/c2ccc(Cl)cc2)cc1 | 93.6% |
| COc1cnc2c(c1)C(=O)c1c-2n(CCCNC(C)C)c(=O)c2cc(OC)c(OC)cc12 | 22.9% |
| COc1ccc(NC(=O)CSc2nnc(-c3ccc4nc(-c5ccc(Cl)cc5)[nH]c4c3)o2)cc1 | 22.5% |
| CN(CCO)c1oc(-c2ccccc2)nc1[P+](c1ccccc1)(c1ccccc1)c1ccccc1 | 14.2% |
| CN1CCc2c(sc3ncnc(N/N=C/c4ccc5ccccc5c4)c23)C1 | 51% |
